Data reported in the supplement of paper PMC3545927.
The other results are listed elsewhere or left out. No count for the full screen is at hand.

B1: HC2209 (peptide)
chain: CAEVVTSYWVAGNASASA
B2: HC714 (peptide)
chain: CADLVGWPAPAGNASASA
B3: HC261 (peptide)
chain: CAYHVTNDCPAGNASASA
B4: FS-809 (peptide)
chain: CAKKWRMKREAGNASASA
B5: FS-357 (peptide)
chain: CALQGRSSRDAGNASASA
B6: HC1148 (peptide)
chain: CASWLRDIWDAGNASASA
B7: FS-840 (peptide)
chain: CAPPPRRTRDAGNASASA
B8: FS-430 (peptide)
chain: CAGQPRRSRDAGNASASA
B9: FS-843 (peptide)
chain: CAPWQRVDRDAGNASASA
B10: HC389 (peptide)
chain: CAASCRPLTDAGNASASA
B11: FS-639 (peptide)
chain: CAAFGRRRRDAGNASASA
B12: HC636 (peptide)
chain: CANHLTPLRDAGNASASA
B13: FS-164 (peptide)
chain: CAGRLRPLRDAGNASASA
B14: HC2009 (peptide)
chain: CAVYCCSMSYAGNASASA
B15: HC1942 (peptide)
chain: CATTPCSGSQAGNASASA
B16: FS-906 (peptide)
chain: CAFQRRRRRDAGNASASA
B17: FS-1671 (peptide)
chain: CAFQRRMAGMAGNASASA
B18: FS-647 (peptide)
chain: CADRRRRRRDAGNASASA
B19: FS-1158 (peptide)
chain: CARHIRRRRDAGNASASA
B20: FS-2937 (peptide)
chain: CARHIRLVLKAGNASASA
B21: FS-871 (peptide)
chain: CASRMREDRDAGNASASA
B22: FS-177 (peptide)
chain: CALTRRMRRDAGNASASA
B23: HC1946 (peptide)
chain: CAMCTTPCSGAGNASASA
B24: HC2390 (peptide)
chain: CAEVPCHRVSAGNASASA
B25: HC1979 (peptide)
chain: CAEPTTPCSGAGNASASA
B26: HC310 (peptide)
chain: CAWTTQGCNCAGNASASA
B27: HC1788 (peptide)
chain: CAWEMEECSQAGNASASA
B28: HC484 (peptide)
chain: CATRGERCDLAGNASASA

Molecular target: furin, P09958
Sequence (P09958 whole entry): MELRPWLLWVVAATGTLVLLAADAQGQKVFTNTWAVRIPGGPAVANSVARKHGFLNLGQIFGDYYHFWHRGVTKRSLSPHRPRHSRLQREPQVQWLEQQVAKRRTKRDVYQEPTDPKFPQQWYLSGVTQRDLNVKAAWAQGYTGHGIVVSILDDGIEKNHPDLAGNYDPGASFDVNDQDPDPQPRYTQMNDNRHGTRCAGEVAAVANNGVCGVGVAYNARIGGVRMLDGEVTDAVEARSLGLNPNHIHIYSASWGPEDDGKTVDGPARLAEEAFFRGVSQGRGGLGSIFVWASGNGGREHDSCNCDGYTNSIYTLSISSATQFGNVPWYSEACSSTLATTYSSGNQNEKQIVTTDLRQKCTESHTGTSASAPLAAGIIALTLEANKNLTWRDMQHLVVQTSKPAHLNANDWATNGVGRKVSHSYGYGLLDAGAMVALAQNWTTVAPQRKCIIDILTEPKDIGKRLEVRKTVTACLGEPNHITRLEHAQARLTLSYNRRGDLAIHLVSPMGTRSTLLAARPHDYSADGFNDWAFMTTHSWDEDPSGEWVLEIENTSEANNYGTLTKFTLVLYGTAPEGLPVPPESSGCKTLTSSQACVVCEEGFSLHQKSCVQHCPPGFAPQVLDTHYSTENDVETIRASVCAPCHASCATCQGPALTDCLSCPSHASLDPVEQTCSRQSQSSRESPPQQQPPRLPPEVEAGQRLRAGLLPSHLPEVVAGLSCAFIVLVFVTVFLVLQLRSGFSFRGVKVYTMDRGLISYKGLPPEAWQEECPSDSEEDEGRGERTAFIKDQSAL
Assay: furin cleavage Z-score vs untreated control; higher = more cleavage, active = 3.5 or more, inactive = 1 or less, 8 variable residues between constant flanks
Method in brief: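 Magnetic beads held 8-mer peptides by the N-terminus, each fused to a cDNA oligonucleotide, and purified furin was added for 7.5, 15 or 30 min. Released DNA was sequenced after PCR adapter tagging. The cleavage Z-score is the log count relative to furin-free reactions, lowess-adjusted and divided by median absolute deviation.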
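Note: purified furin at 1:10 enzyme:substrate in 50 mM HEPES pH 7.5.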

| Sequence | furin cleavage Z-score (7.5 min) | furin cleavage Z-score (15 min) | furin cleavage Z-score (30 min) |
| --- | --- | --- | --- |
| B1 | -1.41 (inactive) | -1.3 (inactive) | -1.27 (inactive) |
| B2 | -0.648 (inactive) | -0.464 (inactive) | -1.65 (inactive) |
| B3 | -0.934 (inactive) | -0.574 (inactive) | -0.88 (inactive) |
| B4 | 12.2 (active) | 12.8 (active) | 10.8 (active) |
| B5 | 0.94 (inactive) | 1.14 | 2.12 |
| B6 | -1.29 (inactive) | -0.331 (inactive) | 0.22 (inactive) |
| B7 | 7.22 (active) | 7.26 (active) | 5.47 (active) |
| B8 | 8.53 (active) | 9.91 (active) | 6.63 (active) |
| B9 | -0.541 (inactive) | 0.153 (inactive) | -0.511 (inactive) |
| B10 | -0.403 (inactive) | -0.436 (inactive) | 0.514 (inactive) |
| B11 | 6.8 (active) | 6.94 (active) | 5.25 (active) |
| B12 | -0.625 (inactive) | -0.983 (inactive) | -0.425 (inactive) |
| B13 | 6.08 (active) | 7.11 (active) | 5.86 (active) |
| B14 | -0.694 (inactive) | -1.09 (inactive) | -1.22 (inactive) |
| B15 | -0.135 (inactive) | -0.54 (inactive) | -2.05 (inactive) |
| B16 | 11.2 (active) | 12 (active) | 8.45 (active) |
| B17 | -0.225 (inactive) | -0.266 (inactive) | 0.306 (inactive) |
| B18 | 7.06 (active) | 7.21 (active) | 4.92 (active) |
| B19 | 10.5 (active) | 10.7 (active) | 6.88 (active) |
| B20 | -1.39 (inactive) | -0.583 (inactive) | -0.338 (inactive) |
| B21 | -0.996 (inactive) | -0.456 (inactive) | 1.09 |
| B22 | 14 (active) | 14.8 (active) | 9.72 (active) |
| B23 | 0.117 (inactive) | 1.58 | 0.427 (inactive) |
| B24 | 2.12 | 0.773 (inactive) | 2 |
| B25 | -1.55 (inactive) | -0.645 (inactive) | -0.627 (inactive) |
| B26 | 0.795 (inactive) | -2.96 (inactive) | -0.152 (inactive) |
| B27 | 1.14 | 0.864 (inactive) | -0.48 (inactive) |
| B28 | -0.0552 (inactive) | 1.25 | 1.03 |
